Measurements reported in PubChem BioAssay.
Several values for one entry are separate records, joined by “and”; a condition that tells them apart may be missing. Equal entries are not always repeated. Activity calls are given as the source filed them.

Legend:
Albumin (Bos taurus) = Albumin (Bos taurus) (UniProt P02769); experiment: compounds binding labelled BSA control protein – biochemical, small-molecule microarray, Alexa647 label, 635/667 nm fluorescence, artefact control for SMM control protein annotation, profiling panel (AID 1118); settings: BSA-A647 binding, fluorescence 635 nm, higher = more signal;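 further: score merges 667 nm emission intensity and signal-to-noise per printed compound spot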
[1] = probe aXIP binding to arrayed compounds – biochemical, NeuroSMM set, 635/667 nm fluorescence, primary screen (AID 1119); settings: small-molecule microarray; higher = more signal, called active from +8 up or from −8 down unless noted;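 further: probe is the protein aXip251-270 applied at 1 µg/mL to compound-printed slides; binding of probe to printed compounds measured as 667 nm fluorescence plus signal to noise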
[2] = probe aNOTCH3 binding on compound microarray – biochemical, small-molecule microarray, 635/667 nm fluorescence, primary screen (AID 1120); settings: higher = more signal; small-molecule microarray, probe aNOTCH3, fluorescence unless noted;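 further: probe is a biotin-tagged antibody raised against NOTCH3 rather than NOTCH3 protein; score merges spot fluorescence near 667 nm with spot signal to noise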
[3] = probe aNOTCH2 binding on compound microarray – biochemical, small-molecule microarray, 635/667 nm fluorescence, primary screen (AID 1121); settings: higher = more signal; small-molecule microarray, probe aNOTCH2, fluorescence unless noted;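 further: score merges feature fluorescence read at 667 nm with its signal to noise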
[4] = target: Carbonic anhydrase 2 (Homo sapiens) (UniProt P00918); experiment: compounds binding carbonic anhydrase 2 – biochemical, small-molecule microarray, Alexa647-labelled CAII, profiling panel (AID 1122); settings: CAII-A647 binding fluorescence, higher = more signal
[5] = COS7 lysate on small-molecule microarray, probe aHis, 635 nm (AID 1123); settings: higher = more signal; small-molecule microarray, COS7 cell lysate, probe aHis, fluorescence unless noted;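 further: z-score combines 667nm fluorescence intensity with signal-to-noise per printed compound spot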
[6] = probe aLAP1 signal on lysate-treated microarray – cell lysate, small-molecule microarray, COS7 lysate, primary screen (AID 1124); settings: higher = more signal; small-molecule microarray, COS7 cell lysate, probe aLAP1, fluorescence unless noted;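 further: lysate comes from COS7 cells expressing LAP1 and is applied at 0.3 µg/mL; score merges spot fluorescence near 667 nm with signal-to-noise over triplicate slides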
Sam68 (KHDRBS1) = experiment: compounds binding KHDRBS1 protein – biochemical, small-molecule microarray, 635 nm fluorescence, primary screen (AID 1125); settings: higher = more signal;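 further: score merges 667 nm channel intensity with signal to noise over triplicate slides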
[7] = tested on: Chordin-like protein 2 (CHRDL2); experiment: compounds binding chordin-like 2 – biochemical, small-molecule microarray, 635 nm fluorescence, primary screen (AID 1126); settings: fluorescence 635 nm, higher = more signal;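 further: printed compound slides probed with Chrdl2 protein at 4 µg/mL for 1 h at 4 C; score merges 667 nm emission intensity with signal to noise over three replicate slides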
[8] = target: Concanavalin-A (Canavalia ensiformis) (UniProt P02866); experiment: compounds binding concanavalin A lectin – biochemical, small-molecule microarray, Alexa647 label, 635 nm, artefact control for SMM control protein annotation, primary screen (AID 1127); settings: ConA-A647 binding fluorescence, higher = more signal;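 further: z combines 667 nm emission intensity with signal-to-noise across three replicate slides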
[9] = compounds binding Alexa647 anti-His antibody – biochemical, small-molecule microarray, 635 nm fluorescence, artefact control for SMM control protein annotation, primary screen (AID 1128); settings: higher = more signal;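 further: score merges feature fluorescence with signal-to-noise for each printed compound spot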
[10] = tested on: Human papillomavirus type 1a E7 protein (residues 1-88); experiment: HPV1a E7 small-molecule binders, primary screen, biochemical, small-molecule microarray, residues 1-88, 635 nm (AID 1129); settings: small-molecule microarray binding, fluorescence 635 nm; higher = more signal
[11] = target: Focal adhesion kinase 1 (Homo sapiens) (UniProt Q05397); experiment: PTK2 protein binding on printed compound slides – biochemical, small-molecule microarray, 635/667 nm fluorescence, BSA, DTT, primary screen (AID 1130); settings: 635 nm fluorescence, higher = more signal;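 further: composite of spot emission at 667 nm and signal to noise over triplicate slides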
[12] = tested on: Fibrinogen (Alexa647-labelled); experiment: Alexa647-fibrinogen binding to printed small molecules – biochemical, small-molecule microarray, 635/667 nm fluorescence, artefact control for SMM control-protein annotation, profiling panel (AID 1131); settings: fibrinogen-A647 binding fluorescence, higher = more signal;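 further: z-score merges 667 nm fluorescence with per-spot signal-to-noise over triplicate slides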
[13] = target: Follistatin (Homo sapiens) (UniProt P19883); experiment: FST protein binding to printed compounds – biochemical, small-molecule microarray, 635/667 nm fluorescence, primary screen (AID 1132); settings: 635 nm fluorescence, higher = more signal
[14] = target: Fibroblast growth factor 2 (Homo sapiens) (UniProt P09038); experiment: basic fibroblast growth factor binding to printed compounds – biochemical, small-molecule microarray, 635/667 nm fluorescence, primary screen (AID 1133); settings: FGF2, fluorescence 635/667, higher = more signal
[15] = JC-1 mitochondrial potential readout, lung cancer cells – cell-based, A549, JC-1 fluorescence, basal, 24 h, 100 nL, profiling panel (AID 1138); settings: higher = more signal;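 further: A549 lung adenocarcinoma cells under basal conditions with no added stimulus; test concentration not given here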
Lefty1 = Lefty1 protein binding to printed compounds – biochemical, small-molecule microarray, 635/667 nm fluorescence, primary screen (AID 1139); settings: fluorescence 635/667, higher = more signal
[16] = tested on: wheat germ agglutinin (Triticum aestivum), Alexa647-labelled; experiment: Alexa647-WGA lectin binding to printed small molecules – biochemical, small-molecule microarray, 635/667 nm fluorescence, artefact control for SMM control-protein annotation, profiling panel (AID 1140); settings: WGA-A647 binding, 635 nm fluorescence, higher = more signal;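 further: score merges 667 nm feature emission with signal to noise over triplicate slides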
[17] = target: Luciferin 4-monooxygenase (Photinus pyralis) (UniProt P08659); experiment: inhibition of purified Photinus pyralis luciferase – biochemical, luminescence, purified enzyme, 2006 set, primary screen (AID 1141); settings: purified firefly luciferase, SteadyGlo luminescence, 30 min; higher = more signal, called active from +8 up or from −8 down unless noted;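 further: cell-free assay with purified firefly luciferase at 100 ng per well in PBS; test concentration not given here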
Chain of Luciferin 4-monooxygenase (Photinus pyralis) (P08659 whole entry, looked up): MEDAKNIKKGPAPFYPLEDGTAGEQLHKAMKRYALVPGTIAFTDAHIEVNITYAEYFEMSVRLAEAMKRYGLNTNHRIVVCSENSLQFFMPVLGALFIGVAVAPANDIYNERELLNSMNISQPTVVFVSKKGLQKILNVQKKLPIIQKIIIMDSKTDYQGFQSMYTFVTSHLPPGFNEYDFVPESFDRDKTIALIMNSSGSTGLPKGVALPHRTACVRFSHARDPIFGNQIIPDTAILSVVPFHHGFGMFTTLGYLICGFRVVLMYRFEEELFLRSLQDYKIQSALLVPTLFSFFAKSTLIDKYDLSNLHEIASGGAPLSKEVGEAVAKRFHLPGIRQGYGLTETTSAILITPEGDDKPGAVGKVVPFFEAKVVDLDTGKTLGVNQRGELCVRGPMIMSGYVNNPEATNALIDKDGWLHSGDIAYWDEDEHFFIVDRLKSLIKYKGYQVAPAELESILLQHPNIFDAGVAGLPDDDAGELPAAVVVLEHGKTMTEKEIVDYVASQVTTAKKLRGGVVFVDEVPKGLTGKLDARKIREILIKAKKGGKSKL

Chain of Focal adhesion kinase 1 (Homo sapiens) (Q05397 whole entry, looked up): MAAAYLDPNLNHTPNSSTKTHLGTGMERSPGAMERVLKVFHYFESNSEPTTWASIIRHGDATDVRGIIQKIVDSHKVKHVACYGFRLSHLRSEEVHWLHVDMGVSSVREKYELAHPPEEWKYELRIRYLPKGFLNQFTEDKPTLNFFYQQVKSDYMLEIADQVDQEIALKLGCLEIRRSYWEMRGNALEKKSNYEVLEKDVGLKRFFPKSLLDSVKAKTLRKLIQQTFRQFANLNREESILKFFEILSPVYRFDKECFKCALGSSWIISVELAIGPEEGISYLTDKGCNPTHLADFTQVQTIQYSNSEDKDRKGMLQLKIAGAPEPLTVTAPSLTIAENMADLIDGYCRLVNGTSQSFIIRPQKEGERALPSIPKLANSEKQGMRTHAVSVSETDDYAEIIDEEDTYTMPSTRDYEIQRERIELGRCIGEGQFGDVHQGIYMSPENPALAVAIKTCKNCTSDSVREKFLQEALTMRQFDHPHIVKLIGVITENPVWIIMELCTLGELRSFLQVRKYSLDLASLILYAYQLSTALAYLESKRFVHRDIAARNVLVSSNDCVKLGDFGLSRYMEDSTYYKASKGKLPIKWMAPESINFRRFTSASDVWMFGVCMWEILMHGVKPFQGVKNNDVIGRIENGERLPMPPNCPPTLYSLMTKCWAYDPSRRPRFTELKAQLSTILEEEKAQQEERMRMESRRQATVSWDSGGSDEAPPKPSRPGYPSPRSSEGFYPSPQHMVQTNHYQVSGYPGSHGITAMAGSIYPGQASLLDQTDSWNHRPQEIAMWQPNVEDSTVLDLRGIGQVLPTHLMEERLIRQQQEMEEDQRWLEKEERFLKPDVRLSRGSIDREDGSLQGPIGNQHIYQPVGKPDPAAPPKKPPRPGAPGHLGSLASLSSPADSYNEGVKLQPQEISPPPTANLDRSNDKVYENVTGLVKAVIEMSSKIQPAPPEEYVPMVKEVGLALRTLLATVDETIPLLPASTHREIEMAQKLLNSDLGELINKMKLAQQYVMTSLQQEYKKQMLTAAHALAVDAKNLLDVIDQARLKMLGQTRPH
Chain of Concanavalin-A (Canavalia ensiformis) (P02866 whole entry, looked up): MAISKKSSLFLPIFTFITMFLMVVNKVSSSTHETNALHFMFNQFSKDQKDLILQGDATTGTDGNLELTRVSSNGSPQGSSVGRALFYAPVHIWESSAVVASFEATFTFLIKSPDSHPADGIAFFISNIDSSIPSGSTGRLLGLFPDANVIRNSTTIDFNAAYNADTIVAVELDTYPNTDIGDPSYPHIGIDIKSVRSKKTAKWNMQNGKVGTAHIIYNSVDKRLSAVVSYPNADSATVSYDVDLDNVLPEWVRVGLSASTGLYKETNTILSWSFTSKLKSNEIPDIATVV
Chain of Fibroblast growth factor 2 (Homo sapiens) (P09038 whole entry, looked up): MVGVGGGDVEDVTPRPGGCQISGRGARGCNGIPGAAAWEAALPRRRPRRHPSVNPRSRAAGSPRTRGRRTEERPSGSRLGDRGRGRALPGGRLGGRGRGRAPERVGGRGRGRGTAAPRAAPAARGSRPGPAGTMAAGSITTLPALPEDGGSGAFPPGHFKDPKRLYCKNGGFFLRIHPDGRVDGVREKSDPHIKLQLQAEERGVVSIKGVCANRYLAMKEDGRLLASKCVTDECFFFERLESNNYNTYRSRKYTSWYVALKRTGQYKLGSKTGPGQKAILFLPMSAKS
Chain of Follistatin (Homo sapiens) (P19883 whole entry, looked up): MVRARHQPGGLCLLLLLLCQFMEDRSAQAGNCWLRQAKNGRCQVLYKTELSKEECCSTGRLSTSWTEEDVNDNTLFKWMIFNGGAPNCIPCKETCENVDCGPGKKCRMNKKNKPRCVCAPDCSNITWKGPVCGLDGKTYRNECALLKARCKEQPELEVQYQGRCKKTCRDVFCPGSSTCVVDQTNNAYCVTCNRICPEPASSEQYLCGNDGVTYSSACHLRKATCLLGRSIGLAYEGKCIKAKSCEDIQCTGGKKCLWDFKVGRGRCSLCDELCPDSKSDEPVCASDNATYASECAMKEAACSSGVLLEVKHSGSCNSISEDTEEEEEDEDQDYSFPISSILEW
Chain of Albumin (Bos taurus) (P02769 whole entry, looked up): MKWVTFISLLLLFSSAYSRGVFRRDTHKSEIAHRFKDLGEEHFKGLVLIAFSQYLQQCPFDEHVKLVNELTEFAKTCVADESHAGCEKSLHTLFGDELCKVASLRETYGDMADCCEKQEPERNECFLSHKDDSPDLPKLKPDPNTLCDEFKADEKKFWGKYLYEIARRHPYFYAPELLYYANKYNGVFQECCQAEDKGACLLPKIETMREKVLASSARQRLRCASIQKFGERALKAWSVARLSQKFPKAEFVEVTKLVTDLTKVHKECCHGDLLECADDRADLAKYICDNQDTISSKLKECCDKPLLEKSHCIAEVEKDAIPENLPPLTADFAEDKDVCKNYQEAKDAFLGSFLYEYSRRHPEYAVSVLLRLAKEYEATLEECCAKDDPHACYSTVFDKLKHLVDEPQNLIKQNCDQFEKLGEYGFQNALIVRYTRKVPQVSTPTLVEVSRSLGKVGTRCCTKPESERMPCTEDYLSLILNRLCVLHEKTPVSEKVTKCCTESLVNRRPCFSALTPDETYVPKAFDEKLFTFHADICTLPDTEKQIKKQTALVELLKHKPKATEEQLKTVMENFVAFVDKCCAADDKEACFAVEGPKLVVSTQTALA

SMILES	composite z-score (Albumin (Bos taurus))	composite Z-score [1]	composite z-score [2]	composite z-score [3]	composite z-score [4]	composite z-score [5]	composite z-score [6]	composite z-score (Sam68 (KHDRBS1))	composite z-score [7]	composite z-score [8]	composite z-score [9]	composite z-score [10]	composite z-score [11]	composite z-score [12]	composite z-score [13]	composite z-score [14]	z-score [15]	composite z-score (Lefty1)	composite z-score [16]	z-score [17]
CC1N(P(=O)(c2ccccc2)c2ccccc2)CC(O)(c2ccccc2)CC12CC2 (stereo not given)	0.728 and 0.608	0.311 (inactive) and 0.617 (inactive)	-0.136 and 0.15	0.148 and 0.256	0.596 and 0.631	3.25 and 2.52	0.934 and 0.881	0.723 and -0.577	-0.665 and -0.801	-0.358 and -0.0278	1.12 and 1.33	0.773 and 0.537	1.39 and 0.264	-0.817 and 0.653	-1.07 and -0.0739	-1.02 and -0.642	0.158 and 0.776	-1.48 and -1.47	-0.322 and 0.637	2.42 (inactive) and 2.44 (inactive)
CCCC[C@@H]1C[C@H]1[C@@H](NP(=O)(c1ccccc1)c1ccccc1)c1ccc(Cl)cc1	0.708	0.198 (inactive)	0.092	-0.0684	0.307	0.807	-0.162	-0.331	-0.226	0.302	1.23	-0.212	0.343	-0.741	-1.38	-0.748	0.179	-1.83	0.319	0.183 (inactive)
CCCc1cc2c(n1Cc1ccc(C)cc1)C(C)C1CN(C(=O)c3ccccc3)C(C)(C(=O)OC)C21 (stereo not given)	0.864	1.3 (inactive)	0.773	1.03	0.803	2.02	1.45	0.52	-0.809	0.453	2.14	1.06	1.29	0.889	0.66	0.578	1.14	-0.544	0.833	-1.17 (inactive)
C[C@@H]1Cc2c(cnc3c2CN(C)CC3)CO1	-0.537	0.266 (inactive)	-0.0902	-0.111	-0.0903	0.233	-0.268	-0.512	0.975	-1.28	-0.528	-0.336	0.391	-0.383	0.783	0.664	0.0621	1.27	-0.23	-0.345 (inactive)
CN1CCc2nc(CO)c(CO)cc2C1	0.372	0.396 (inactive)	0.133	-0.115	0.2	0.121	-0.13	0.132	0.476	-0.446	1.08	0.635	0.11	0.291	0.398	0.576	1.02	0.263	-0.0298	-0.529 (inactive)
COC(=O)[C@H]1C(=O)c2ccccc2O[C@@](C(=O)OC)(c2ccccc2)[C@@H]1c1ccccc1	-0.764	0.181 (inactive)	-0.27	-0.125	-0.466	-0.583	-0.129	-0.988	-0.0221	-0.0286	-0.34	-1.34	0.0173	-1.75	-0.245	-0.105	-0.778	-0.0506	-0.738	0.164 (inactive)
CCOC(=O)[C@H]1CC=C2C(=O)Oc3ccc(Br)cc3[C@@H]21	-0.104	0.35 (inactive)	-0.245	-0.0896	0.663	1.95	0.328	0.893	-1.24	1.13	0.819	1.27	1.87	0.474	-1.1	-1.3	-0.896	-1.66	-0.0424	0.936 (inactive)
c1ccc(-c2cc3c(nc2-c2ccccc2)CCNC3)cc1	0.525	-0.369 (inactive)	0.103	-0.131	-0.301	-0.323	-0.171	-0.653	0.12	-0.269	-0.0778	-0.716	-0.0306	0.357	-0.444	0.0533	0.631	0.0391	0.326	-0.13 (inactive)
